Compound activity: PubChem BioAssay, National Center for Advancing Translational Sciences (NCATS)
In the library only some 11% were active in any assay of this set; here they are far more common.
3T3 cytotox: kills NIH 3T3 cells; Potency, µM (titrated, usually from 96.7 µM), actives largely listed as inhibitors; actives 4.3% (n = 94,000); NIH 3T3 viability, CellTiter-Glo ATP luminescence, 48-72 h; AID 1345082; note: nearly all actives have a fitted effect of over 55% in size
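Mouse fibroblast NIH 3T3 cells, 400 per well, received compound via pintool and were incubated for 48 or 72 hr prior to CellTiter-Glo ATP luminescence measurement.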
HEK cytotox: HEK 293 cell cytotoxicity; HEK 293 viability, ATP luminescence (CellTiter-Glo), 48-72 h; AID 1345083; Potency, µM (titrated, usually from 115 µM), actives largely listed as inhibitors; actives 6.6% (n = 94,000); note: nearly all actives have a fitted effect of over 60% in size
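ATP-coupled CellTiter-Glo luminescence served as viability read-out, recorded 10 min after reagent addition at room temperature. HEK 293 cells, 250 cells/well, had been incubated with pintool-transferred compound for 48 or 72 hr at 37 degree Celsius.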
NPR1 antag: blocks ANP-stimulated signaling of human Npr1 receptor; actives 1.6% (n = 76,000); P16066; HEK293 hNpr1 GloSensor cGMP, ANP-stimulated luminescence; Potency, µM (top dose mostly 46.3 µM), actives largely listed as inhibitors; calls by dose curve; note: nearly all actives have a fitted effect of over 60% in size
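HEK293 cells stably expressing human Npr1 and cGMP GloSensor pGS-40F, loaded 2 h with 2% GloSensor reagent, given compound 30 min at room temperature. Luminescence read before and 20 min after 0.1 nM hNppA.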
Luciferase inh: blocks purified firefly luciferase enzyme activity | purified P. pyralis luciferase, luminescence, biochemical | Potency, µM (series often up to 115 µM), actives largely listed as inhibitors | actives 2.5% (n = 76,000) | AID 1347043; note: nearly all actives have a fitted effect of over 65% in size
Target sequence (P08659 whole entry, looked up): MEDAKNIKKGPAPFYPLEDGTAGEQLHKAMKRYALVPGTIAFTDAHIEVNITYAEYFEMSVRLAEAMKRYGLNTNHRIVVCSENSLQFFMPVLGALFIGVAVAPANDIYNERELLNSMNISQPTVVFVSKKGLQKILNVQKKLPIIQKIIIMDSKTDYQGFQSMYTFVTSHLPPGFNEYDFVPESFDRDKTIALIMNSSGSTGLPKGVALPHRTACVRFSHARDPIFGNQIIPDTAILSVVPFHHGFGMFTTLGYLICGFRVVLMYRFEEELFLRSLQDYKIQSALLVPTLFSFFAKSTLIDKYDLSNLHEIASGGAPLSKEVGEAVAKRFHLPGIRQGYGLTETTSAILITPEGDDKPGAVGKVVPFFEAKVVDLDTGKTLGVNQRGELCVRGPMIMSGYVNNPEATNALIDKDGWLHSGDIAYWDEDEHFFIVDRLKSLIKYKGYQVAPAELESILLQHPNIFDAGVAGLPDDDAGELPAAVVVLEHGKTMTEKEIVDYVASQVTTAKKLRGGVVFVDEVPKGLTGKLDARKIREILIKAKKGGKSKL
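Biochemical qHTS: compound (6-point titration) added to 10uM D-luciferin plus 10uM ATP in Tris acetate pH 7.5 buffer with Mg, Tween-20 and BSA, then purified enzyme at 10nM; light output imaged.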
Each line names hits and unclear results; the compound was inactive in the other large screens; ! = a repeat was not active. Unless noted, calls come from the whole dose curve; as a rule, active = well fitted curve in the direction sought with a large enough effect; inconclusive = small, poorly fitted or top-dose-only effect, or another doubt; inactive = no such curve, though single readings can be large; an effect the other way counts as inactive or inconclusive.

CC1Oc2ccc(NC(=O)c3c(F)cccc3F)cc2CN(CCc2ccc(F)cc2)C1=O (stereo not drawn)	3T3 cytotox inconclusive, HEK cytotox inconclusive
COc1cccc(-c2cc3c(ccn3C(C)C)c(C(=O)NCc3c(C)cc(C)[nH]c3=O)n2)c1	3T3 cytotox inconclusive, HEK cytotox inconclusive
CC(C)c1cccc(NC(=O)c2ccc(CN3C(=O)NC4(CCOCC4)C3=O)cc2)c1	HEK cytotox inconclusive, NPR1 antag 11µM, Luciferase inh 40µM
Cc1ccc(CN2CC[C@@H]3CN(S(C)(=O)=O)[C@@H]3C2)c(C)c1	none
O=C(NC[C@H]1O[C@H](Cc2cc(-c3ccc(F)cc3)on2)CC[C@@H]1O)NC1CCCCC1	3T3 cytotox 89.1µM, HEK cytotox inconclusive, NPR1 antag 10µM, Luciferase inh 70.8µM
Nc1ncccc1CN1CCc2ncc(C(=O)NCc3ccccc3)n2CC1	3T3 cytotox inconclusive, HEK cytotox inconclusive, NPR1 antag inconclusive
CCn1ccnc1CN(C)Cc1cn(Cc2ccccc2)nc1-c1cc2ccccc2o1	3T3 cytotox 40µM, HEK cytotox 45µM
NC(=O)NCc1cn(C2CCN(Cc3cc4ccccc4s3)CC2)nn1	none
CC(C)C[C@@H]1N[C@H](C(=O)NCc2ccco2)Cc2cn(Cc3nccn3C)c3cccc1c23	3T3 cytotox inconclusive, HEK cytotox 32µM
CCOC(=O)c1cccc(NC(=O)C2=CC(C)(C)Oc3ccc(OC)cc32)c1	3T3 cytotox 28µM, HEK cytotox 25µM (no result: NPR1 antag, Luciferase inh)
Cc1ccc(C2=NC3(CCN(C(=O)c4cc(F)ccc4Cl)CC3)ON2)cc1	3T3 cytotox inconclusive, HEK cytotox inconclusive, Luciferase inh inconclusive
C(Cc1noc(C2CNC2)n1)OCC1CC1	3T3 cytotox 15.8µM, HEK cytotox 11.2µM
COc1ccccc1CNC(=O)C[C@@H]1CCNC[C@@H]1Cc1cc(C(C)(C)C)on1	3T3 cytotox 100µM, HEK cytotox 100µM
COc1ccc(-c2ccnc(N[C@H]3CO[C@H]4[C@@H]3OC[C@@H]4NC(=O)Nc3cccc(C(F)(F)F)c3)n2)cc1	3T3 cytotox 39.8µM, HEK cytotox 39.8µM
COc1ccc(C(=O)NC2CCN(c3cc(-c4ccc(OC)cc4)[nH]n3)CC2)cc1	3T3 cytotox inconclusive, HEK cytotox inconclusive
O=C(c1nnc(COc2ccc(OC(F)(F)F)cc2)n1-c1ccccc1)N1CCC[C@@H]1C(c1ccccc1)c1ccccc1	3T3 cytotox 4.5µM, HEK cytotox inconclusive
COc1ccc(-c2cc(C(=O)Nc3ccc(Cl)cc3)c3cnn(C)c3n2)cc1	none (no result: NPR1 antag, Luciferase inh)
Cc1ccc(-c2cn(C3CCN(C(=O)c4ccc(Cl)cc4)CC3)c(=O)[nH]2)cc1	3T3 cytotox inconclusive (no result: NPR1 antag, Luciferase inh)
Cc1cccc(C)c1NC(=O)N1CCC(OC2CCN(Cc3ccccc3)CC2)CC1	HEK cytotox inconclusive
CC(C)c1nc2c(c(-c3ccc(O)cc3)n1)CN([S+](=O)([O-])c1cccc(C(F)(F)F)c1)CC2	3T3 cytotox 18µM, HEK cytotox inconclusive
O=C1NC(=NC2CCCC2)C2(CCCN(Cc3ccsc3)C2)N1c1cccnc1 (stereo not drawn)	3T3 cytotox 28µM (no result: NPR1 antag, Luciferase inh)
CCc1ccc(NC(=O)C2CCN(C(=O)c3nnn4cc(C)[nH]c(=O)c34)CC2)cc1	Luciferase inh inconclusive
Fc1ccccc1-c1noc(-c2ncn3c2COC(c2ccccc2Cl)C3)n1 (stereo not drawn)	3T3 cytotox inconclusive, HEK cytotox inconclusive, Luciferase inh 16µM
CC(=O)N1CCC(N2C[C@H](O)C[C@H]2c2nc(-c3ccccc3)no2)CC1	none
CCNC(=O)N[C@@H]1C=C[C@@H](c2c(C)nn(-c3ccc(OC)cc3)c2C)C1	3T3 cytotox 50µM, HEK cytotox inconclusive, NPR1 antag 10µM, Luciferase inh inconclusive
Cc1cc(C)cc(NC(=O)Cn2c(-c3ccccc3)nc(C)c(CCO)c2=O)c1	3T3 cytotox inconclusive, HEK cytotox 32µM
O=C(Nc1cccc(-c2ccc(N3CCOCC3)nn2)c1)Nc1ccccc1Cl	3T3 cytotox inconclusive, HEK cytotox inconclusive, NPR1 antag inconclusive, Luciferase inh 1.6µM
COc1ccccc1-c1ccc(CN2CCCCC2C(=O)NCC2CC2)cc1 (stereo not drawn)	3T3 cytotox inconclusive, HEK cytotox 44.7µM! (no result: NPR1 antag, Luciferase inh)
Cn1ncc2c(C(=O)N3CCC(c4ccccc4)CC3)cc(-c3ccccc3C(F)(F)F)nc21	3T3 cytotox 28µM, HEK cytotox 45µM (no result: NPR1 antag, Luciferase inh)
C[C@H]1[C@@H]2[C@H]3OC(=O)[C@@H](C)[C@@H]3CC[C@@]2(C)CC[C@@H]1NC(=O)C1CCCCC1	3T3 cytotox inconclusive, HEK cytotox 100µM
CN(Cc1cccnc1)c1ccc2ncc(Nc3cccc(N[S+](C)(=O)[O-])c3)n2n1	3T3 cytotox inconclusive
Fc1ccc(-c2noc([C@@H]3Cc4nc[nH]c4CN3Cc3ccccc3)n2)cc1Cl	3T3 cytotox 71µM, HEK cytotox 71µM
COc1ccc(-n2nc(C)c([C@@H]3C=C[C@@H](NC(=O)NC4CCCCC4)C3)c2C)cc1	3T3 cytotox inconclusive, HEK cytotox inconclusive, NPR1 antag 22µM, Luciferase inh inconclusive
O=C(Nc1cccnc1)c1ccnc(-c2nnc3ccc(Nc4ccccc4)nn23)c1	3T3 cytotox inconclusive, HEK cytotox inconclusive
CNC(=O)c1cc(C2CC2)nc2onc(C3CCN(C(=O)COC)CC3)c12	none (no result: NPR1 antag, Luciferase inh)
COCC(=O)NC1CCCc2c1[nH]c1ccc(F)cc21 (stereo not drawn)	HEK cytotox inconclusive
CN(C)C(=O)C1CCN(c2ccnc3ccnn23)CC1	none (no result: NPR1 antag, Luciferase inh)
CCc1ccc(S(=O)(=O)N2CCC(OC3CCN(Cc4ccccc4)CC3)CC2)cc1	3T3 cytotox 35µM, HEK cytotox inconclusive
Cc1nn(-c2ccccc2)c2c1C(C1CC1)N(C1CCN(C(=O)c3cccc(C(F)(F)F)c3)C1)C2=O (stereo not drawn)	none (no result: NPR1 antag, Luciferase inh)
Cc1cccc(C(=O)NCc2nnc3cc(-c4nc(C(C)C)no4)ccn23)c1	none
Cn1ccnc1CN1CCC2(CC1)COCCN2C(=O)OCc1ccccc1	3T3 cytotox inconclusive, HEK cytotox inconclusive
CC(=O)N1CCN(C[C@@H]2C=C(C)[C@H](Cc3nnc(-c4ccncc4)o3)C[C@H]2C(C)C)CC1	HEK cytotox inconclusive
CN1CCCN(C(=O)c2ccc(Cl)cc2)c2ccccc21	3T3 cytotox inconclusive, HEK cytotox inconclusive
CCc1[nH]c2c(CNC(=O)CC3C(=O)NCCN3C(C)C)cc(C)cc2c1C (stereo not drawn)	none
CC(C)C[C@@H]1N[C@H](C(=O)NCc2ccccc2)Cc2cn(Cc3ccncc3)c3cccc1c23	3T3 cytotox inconclusive, HEK cytotox inconclusive
COc1ccc(C(CC(=O)N2CCN(C)CC2)c2ccccc2)cc1 (stereo not drawn)	none
Cc1ccccc1-c1[nH]nc2ncc(-c3ccc(F)cc3)nc12	3T3 cytotox inconclusive, HEK cytotox 44.7µM, Luciferase inh 22.4µM
O=c1c2c(n(Cc3cccnc3)n1CCc1ccccc1)CN(CC1CCOC1)CC2 (stereo not drawn)	3T3 cytotox 45µM
COc1cccc2c1OCC(CNC(=O)c1ccccc1N1CCCC1)C2 (stereo not drawn)	HEK cytotox 89µM
